PubChem BioAssay AID504334 (NMMLSC, 2011)
A number with no mark means an inactive call.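 Rule for the calls: active = response relative to DMSO over 150%; inconclusive = yeast strain with under 70 recorded events; inactive = the rest.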

experiment: AGP1-GFP expression modulators, hit retest, confirmation, cell-based, flow cytometry, S. cerevisiae, cherry pick set 3 (AID 504334);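 note: median GFP fluorescence per well by flow cytometry over the all cells gate; ratio of sample to mean DMSO control signal so DMSO = 100% not 0%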; details: S. cerevisiae AGP1-GFP strain, 3 h, at 10 µM, active compounds read high

Compound	percent response vs DMSO
C/C(O)=C(\C#N)C(=O)Nc1cc(Br)ccc1Br	100%
Cc1ccc2c(c1N)C(=O)c1ccccc1C2=O	105%
CN1CCN(c2ncnc3ccc(Br)cc23)CC1	103%
CN(C)C(=O)Oc1ccc(Cl)c2cccnc12	93.4%
CCN1CCN(c2ncnc3ccc(Br)cc23)CC1	99.8%
CN(C)C(=O)Oc1ccnc2cc(Cl)ccc12	104%
